Screening results: PubChem BioAssay, National Center for Advancing Translational Sciences (NCATS)
The list is not random: actives were taken first. Their share in the collection is about 10%.
BAZ2B block: blocks human BAZ2B; Q9UIF8; AlphaScreen BAZ2B-H3K14Ac peptide displacement; Potency, µM (highest dose often 114 µM), actives largely listed as inhibitors; 360,000 tested, 4.4% active; further: nearly all actives have a fitted effect of over 60% in size
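Multi-concentration screen (max 110 uM) measuring displacement of acetylated histone H3 peptide from BAZ2B by AlphaScreen, using 50 nM protein, 50 nM peptide and 10 ug/mL streptavidin donor plus Ni-chelate acceptor beads.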
HP1b chromo inh: blocks HP1-beta chromodomain binding to methylated histone tails; P83916; AlphaScreen HP1-beta / biotin-H3K9me3 peptide binding; Potency, µM (highest dose often 114 µM), most hits filed as inhibitors; 390,000 tested, 0.56% active; AID 540317; further: nearly all actives have a fitted effect of over 70% in size
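AlphaScreen: HP1-beta (50 nM) preformed 30 min with biotin-H3(1-18)K9me3 peptide (50 nM) in PBS pH 7.4, 0.01% Tween-20. Compound added for 30 min at RT, then streptavidin donor/nickel chelate acceptor beads (10 ug/mL) for 30 min.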
G9a inh: inhibitors of human histone lysine methyltransferase G9a; Q96KQ7; G9a H3K9 monomethylation, AlphaScreen, 2 h; Potency, µM (highest dose often 102 µM), actives largely listed as inhibitors; 350,000 tested, 8.8% active; AID 504332; further: nearly all actives have a fitted effect of over 75% in size
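G9a (20 nM) was preincubated 15 min with compound, then reacted 2 h at room temperature with 500 nM biotin-H3K9 peptide and 20 µM SAM. Monomethyl-H3K9 detected by AlphaScreen using anti-H3K9me1 antibody.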
CtBP-E1A blk: blocks the CtBP interaction with E1A. AlphaScreen GST-E1A/His-CtBP binding, 1536-well; active compounds read low. activity change, % (concentration not given with the values). 340,000 tested, 0.49% active. AID 651724; in the data active means activity change below about -65%; inconclusive means mostly about -30% to -63%
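In 5 uL wells, 23 nL compound meets equimolar GST-E1A and His-CtBP (5X stock 125 nM each) for 2 h, 37 °C. Beads (5X, 50 ug/mL) then 1 h, 37 °C, dark.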
JMJD2A Tudor inh: blocks the human JMJD2A Tudor domain | O75164 | AlphaScreen JMJD2A-Tudor / H3K4me3 peptide binding | Potency, µM (top dose mostly 114 µM), usual class: inhibitors | 390,000 tested, 4.4% active; further: nearly all actives have a fitted effect of over 50% in size
Six1-Eya2 blk: Six1/Eya2 interaction inhibition | AlphaScreen GST-Six1/His-Eya2 binding, biochemical; active compounds read low | activity change, % (no concentration beside the values) | 360,000 tested, 0.56% active; in the data active means activity change below about -65%; inconclusive means mostly about -30% to -63%
Target sequence (O00167 whole entry, looked up): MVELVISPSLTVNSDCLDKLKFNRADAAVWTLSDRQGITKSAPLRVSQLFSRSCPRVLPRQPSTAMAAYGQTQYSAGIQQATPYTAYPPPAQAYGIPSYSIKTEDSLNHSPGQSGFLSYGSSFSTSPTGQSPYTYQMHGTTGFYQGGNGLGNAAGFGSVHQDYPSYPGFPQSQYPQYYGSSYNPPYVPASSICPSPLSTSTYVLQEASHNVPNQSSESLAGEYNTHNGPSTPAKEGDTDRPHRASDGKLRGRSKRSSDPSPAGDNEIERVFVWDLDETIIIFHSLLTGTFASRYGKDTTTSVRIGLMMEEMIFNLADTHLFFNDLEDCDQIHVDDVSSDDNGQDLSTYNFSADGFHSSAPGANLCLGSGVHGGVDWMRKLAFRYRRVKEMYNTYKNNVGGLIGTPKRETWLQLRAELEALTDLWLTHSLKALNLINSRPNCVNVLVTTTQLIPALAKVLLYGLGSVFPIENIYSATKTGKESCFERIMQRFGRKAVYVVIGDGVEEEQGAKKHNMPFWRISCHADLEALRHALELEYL
Target sequence (Q15475 whole entry, looked up): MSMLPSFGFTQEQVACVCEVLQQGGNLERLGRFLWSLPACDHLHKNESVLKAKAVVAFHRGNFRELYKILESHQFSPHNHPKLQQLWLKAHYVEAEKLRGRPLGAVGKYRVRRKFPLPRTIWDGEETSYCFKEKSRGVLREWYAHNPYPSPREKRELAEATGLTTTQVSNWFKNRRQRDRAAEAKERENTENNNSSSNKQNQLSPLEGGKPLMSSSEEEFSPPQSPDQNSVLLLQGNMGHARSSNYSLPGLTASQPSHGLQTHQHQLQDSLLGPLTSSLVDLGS
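AlphaScreen with GST-Six1 and His-Eya2 (5X mix: 250 nM and 500 nM), glutathione donor and nickel acceptor beads; buffer 50 mM Tris pH 8.0, 300 mM NaCl, 1 mM TCEP; 1 h at 37 C in the dark.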
Hits are given with their value; . = inactive; ? = inconclusive; / = no result given; [ ] = another dose, or the depositor's remark. Unless noted, the call rests on the fitted dose curve; in most records, active means well fitted inhibition curve with a large enough effect; inconclusive means small, poorly fitted or top-dose-only effect; inactive means no such curve, though single readings can be large or run the other way.

SMILES	BAZ2B block	HP1b chromo inh	G9a inh	CtBP-E1A blk	JMJD2A Tudor inh	Six1-Eya2 blk
CC(C)OC(=O)c1c(NC(=O)C2CC=CCC2C(=O)O)sc2c1CCCCC2 (stereo not drawn)	?	.	45µM	.	.	.
O=C(Nc1cccc(-c2nc3cccnc3s2)c1)C1c2ccccc2Oc2ccccc21	79µM	.	?	.	?	.
CCn1c(CSc2nc3ccccc3s2)n[nH]c1=S	.	.	2.8µM	.	11µM	.
Cc1nc2cc(NC(=O)C3COc4ccccc4O3)ccc2s1 (stereo not drawn)	.	.	50.1µM	.	.	.
Cc1ccc(OCC(=O)N2CCC(N3CC(C)CC(C)C3)CC2)cc1 (stereo not drawn)	.	?	25.1µM	.	1.58µM	.
Clc1ccc(-c2nnc(-c3cccnc3)o2)cc1	.	.	.	.	.	.
CC[n+]1c(C)n(C)c2cc(S(=O)(=O)N(C)C)ccc21	.	.	/	.	?	.
Cc1ccc2c(c1)-c1c(ssc1=S)C(C)(C)N2C(=O)CSC1=NCCS1	8.9µM	?	?	.	5µM	.
Cc1ccc2c(c1)c1c3n2CCN(CC(O)CNC(C)C)C3CCC1 (stereo not drawn)	?	.	?	.	?	.
O=S(=O)(c1ccccc1)c1nc(-c2ccco2)oc1N1CCCCCC1	40µM	8.9µM	?	.	.[11.4 µM]	.
C=CCn1cccc(C(=O)Nc2cc(OC)c(OC)c(OC)c2)c1=O	.	.	.	.	31.6µM	.
Cc1ccc(N2CCN(c3nc4ccc(C)cc4n4nnnc34)CC2)c(C)c1	.	.	.	/	.	/
COC1=C/C(=C/c2c(N)n3nc(-c4ccc(C)cc4)sc3nc2=O)C=CC1=O	50µM	.	?	.	?	.
O=C(NCc1ccc(F)cc1)c1ccc2c(O)c(S(=O)(=O)c3ccccc3)c(=O)[nH]c2c1	.	.	?	/	.	/
Cc1ccccc1C(=O)Nc1ccccc1OCc1cc(=O)n2ccccc2n1	.	.	.	/	.	/
COc1ccc(-n2cc(CNCCc3cnc[nH]3)c(-c3cccc(F)c3)n2)cc1	50µM	.	.	.	?	.
Cc1ccc2c(c1)c(=O)c1c3n2CCN(C(=O)CCl)C3CC1 (stereo not drawn)	40µM	.	11µM	.	?	.
CCCCOc1ccc(NC(=O)Nc2nnc(C)s2)cc1	.	.	79.4µM	/	.	.
O=C(C1CCN(S(=O)(=O)c2cccs2)CC1)N1CCN(c2ccccc2F)CC1	.	.	.	/	.	/
Cc1ccc(S(=O)(=O)c2cnc(SCC(=O)Nc3cc(C)cc(C)c3)nc2N)cc1	.	.	.	/	.	/
CCCOc1ccc(C2C(C(=O)c3ccc(C)o3)=C(O)C(=O)N2CCN2CCOCC2)cc1OC (stereo not drawn)	.	.	?	.	22.4µM	.
CC(C)NC(=O)C1CCC(Cn2c(=O)c3sccc3n(CC(=O)NCc3ccccc3)c2=O)CC1 (stereo not drawn)	.	.	.	/	.	/
Cc1ccc(NC2Sc3ccccc3NC2=O)cc1 (stereo not drawn)	.	44.7µM	1.78µM	.	50.1µM	.
Cc1ccc(S(=O)(=O)N(C)c2ccc(C(=O)NCc3ccccn3)cc2)cc1	.	.	.	.	.	.
CC(C)(C)c1ccc(/C=N/NC(=O)C[n+]2ccccc2)cc1	.	.	.	.	.	.
SMILES	BAZ2B block	HP1b chromo inh	G9a inh	CtBP-E1A blk	JMJD2A Tudor inh	Six1-Eya2 blk
COc1ccccc1CNCc1cc(Br)ccc1OC	56µM	.	8.9µM	.	?	.
COc1cc(NC(=O)c2cc(S(=O)(=O)N3CCC(C)CC3)cn2C)cc(OC)c1OC	.	.	.	/	.	/
CCCn1c(/N=C/c2c[nH]c3ccccc23)nc2ccccc21	?	.	.[12.7 µM]	.	63µM	.
CC1CC(C)(C)CC2(C1)NC(=O)N(CC(=O)Nc1ccc(N3CCCCC3)cc1)C2=O (stereo not drawn)	?	?	45µM	.	?	.
CCOC(=O)Cn1c(=O)cc(C(F)(F)C(F)(F)F)c2c(C)nn(CC)c21	.	.	.	/	.	/
CCOc1ccc(CN2CCNC(=O)C2CC(=O)NCc2ccccn2)cc1 (stereo not drawn)	.	.	?	.	.	.
COc1ccc(CCN2C(=O)C=CC2=O)cc1OC	/	?	/	.	31.6µM	.
Cc1ccc(N2C(=O)C3C4C=CC(CNC(=S)N5CCN(c6ccccn6)CC5)(O4)C3C2=O)cc1 (stereo not drawn)	.	?	2.24µM	/	?	.
CCOC(=O)c1ccccc1NC(=O)N(C)CCc1c(C)nn(CC)c1C	.	.	.[12.7 µM]	/	.	/
